The results in this text go back to ChEMBL document CHEMBL1157539, “Thousands of chemical starting points for antimalarial lead identification” (Nature, 2010).

Assay type in all cases: functional
Experiment [1] deals with Plasmodium falciparum. The experiment in a line: GSK_TCMDC: Inhibition of Plasmodium falciparum 3D7 in whole red blood cells, using parasite LDH activity as an index of growth. Test compounds present at 2uM.
The subject of experiment [2] is Plasmodium falciparum. The experiment in a line: GSK_TCMDC: Inhibition of Plasmodium falciparum Dd2 in whole red blood cells, using parasite LDH activity as an index of growth. Test compounds present at 2uM.
Another experiment concerns HepG2. The experiment is described as follows: GSK_TCMDC: Percent inhibition of human HepG2 cell line. Test compounds present at 10uM.

A word on the Inhibition: it is the drop in the measured response relative to a control, in per cent. Lower therefore signals a weak effect.

Regarding `COc1ccc(-c2cccc(NC(=O)c3cccc(C#N)c3)c2)cc1CN1CCN(C)CC1.O=C(O)C(F)(F)F`, the Inhibition with Plasmodium falciparum [1] is on record as 91%; with Plasmodium falciparum [2], 16%; in the experiment with HepG2 it was 25%.

On to `COc1ccc(-c2cnc3[nH]cc(-c4ccc(C(=O)O)c(C)c4)c3c2)cn1.O=C(O)C(F)(F)F`, for which the Inhibition turned out to be 99% in the experiment on Plasmodium falciparum [1], 99% in the experiment on Plasmodium falciparum [2] and 23% with HepG2.

Turning to `CCc1c[nH]c2c(N3CCCC3=O)cc(C(=O)N[C@@H](Cc3ccccc3)[C@H](O)CNC(C)(C)c3cccc(C(F)(F)F)c3)cc12.O=CO`, the Inhibition in the experiment with Plasmodium falciparum [1] amounted to 98%; with Plasmodium falciparum [2], 99%; with HepG2 it was 10%.

With `CN(C)CCOc1cc(NC(=O)Nc2ccc(Cl)cc2C(F)(F)F)ccc1I`, the Inhibition in the experiment with Plasmodium falciparum [1] is 96%; in the experiment with Plasmodium falciparum [2] it was 16%; in the experiment with HepG2, 0%.

In the case of `COc1ccc(C(=O)C2CCN(CCCCNC(=O)c3ccc(NC(=O)c4cc(Cl)cc(Cl)c4)cc3)CC2)cc1`, the Inhibition in the experiment on Plasmodium falciparum [1] came to 100%; in the experiment with Plasmodium falciparum [2], 84%; with HepG2, 35%.

As for `Cn1cnc(CCNC(=O)c2ccc(-c3ccc(-c4nc5cc(F)ccc5[nH]4)cc3)cc2)c1`, the Inhibition in the experiment on Plasmodium falciparum [1] is recorded as 92%; in the experiment with Plasmodium falciparum [2] it was 15%; with HepG2, 17%.

On to `CC(=O)Nc1ccc(C(=O)Nc2cccc(-c3cccc(-c4nc5ccccc5[nH]4)c3)c2)cn1`, for which the Inhibition is reported as 100% in the experiment on Plasmodium falciparum [1], 100% with Plasmodium falciparum [2] and 3% with HepG2.

As for `COc1cc2nccc(Nc3ccc4c(cnn4Cc4cccc(F)c4)c3)c2cc1OC.Cl`, the results for the Inhibition in the experiment with Plasmodium falciparum [1], in the experiment on Plasmodium falciparum [2] and with HepG2 were 100%, 99% and 29%, respectively.

In the case of `Cc1ccccc1Oc1nc2ccccc2nc1SCC(=O)NC(C)C`, the Inhibition with Plasmodium falciparum [1] was 97%; with Plasmodium falciparum [2], 55%; with HepG2, 0%.

For `COc1ccc(CCC(C)N2CC(N)C(c3cn(C)c4cnccc34)C2)cc1.Cl` (stereo not given), the Inhibition with Plasmodium falciparum [1] is recorded as 98%; with Plasmodium falciparum [2] it was 0%; in the experiment on HepG2, 5%.

Take `CCOc1cc(C(=O)N[C@@H](Cc2ccccc2)[C@H](O)CNCc2cc(OC)cc(OC)c2)cc(N2CCCC2=O)c1.Cl`: the Inhibition in the experiment on Plasmodium falciparum [1] is given as 94%; with Plasmodium falciparum [2], 63%; with HepG2 it was 0%.

Consider `CCc1ccccc1-c1csc(C(=O)NCC2CCN(Cc3ccc(C(C)(C)C)cc3)C2)c1.O=C(O)C(F)(F)F` (stereo not given), for which the Inhibition in the experiment on Plasmodium falciparum [1] came to 90%; in the experiment with Plasmodium falciparum [2] it was 15%; in the experiment with HepG2 it was 25%.

As for `Cl.Nc1nc(N)c2c(ccc3c2ccn3C2CCCCC2)n1`, the Inhibition with Plasmodium falciparum [1] stood at 97%; in the experiment on Plasmodium falciparum [2], 46%; in the experiment with HepG2, 67%.

Turning to `Cc1ccc(CNC(=O)[C@H](Cc2ccccc2)Nc2ccnc(NCC3CCCCC3)n2)cc1.O=C(O)C(F)(F)F`, the Inhibition came to 92% with Plasmodium falciparum [1], 61% in the experiment on Plasmodium falciparum [2] and 84% with HepG2.

As to `CN1CCN(C(=O)CN2CCC3(CCC2=O)NC(=O)c2ccccc2O3)CC1` (stereo not given), the results for the Inhibition in the experiment on Plasmodium falciparum [1], with Plasmodium falciparum [2] and in the experiment with HepG2 were 99%, 98% and 0%, respectively.

`COc1c(C2CCN(CCCCNC(=O)c3ccc(NC(=O)c4ccc(C#N)cc4)cc3)CC2)ccc2c1CCCC2`: the results for the Inhibition in the experiment on Plasmodium falciparum [1], in the experiment with Plasmodium falciparum [2] and in the experiment on HepG2 were 97%, 100% and 81%, respectively.

`CN(C)Cc1ccc2nc(-c3cccc(Cc4cc(Cl)ccc4OCc4ccc(Cl)cc4F)n3)[nH]c2c1.Cl`: the values for the Inhibition in the experiment on Plasmodium falciparum [1], in the experiment on Plasmodium falciparum [2] and with HepG2 were 93%, 26% and 43%, respectively.

Consider `Cc1ccc(-c2nnc(Nc3ccc(CC(N)=O)cc3)c3ccccc23)cc1S(=O)(=O)NCC1CCCO1` (stereo not given), for which the Inhibition with Plasmodium falciparum [1] was 83%; in the experiment on Plasmodium falciparum [2], 64%; in the experiment on HepG2, 0%.

Turning to `COc1c(C2CCN(CCCCNC(=O)c3ccc(-c4ccc(Cl)cc4)c(OCC(N)=O)c3)CC2)ccc2c1CCCC2`, the Inhibition is 97% with Plasmodium falciparum [1], 11% in the experiment with Plasmodium falciparum [2] and 43% in the experiment on HepG2.

In the case of `COc1cc(N(C)Cc2cnc3nc(N)nc(N)c3n2)cc(OC)c1OC`, the Inhibition with Plasmodium falciparum [1] stood at 95%; in the experiment on Plasmodium falciparum [2] it was 2%; in the experiment on HepG2, 32%.

For the molecule `O=C(Nc1ccc(Cl)cc1)N1CCN(C2CCCCC2)CC1`, the values for the Inhibition with Plasmodium falciparum [1], with Plasmodium falciparum [2] and in the experiment with HepG2 were 93%, 0% and 17%, respectively.

`CS(=O)(=O)O.Nc1nc(NCC2CCC(CNS(=O)(=O)c3cccc4ccccc34)CC2)nc2ccccc12` (stereo not given): the Inhibition with Plasmodium falciparum [1] came to 97%; with Plasmodium falciparum [2] it was 42%; with HepG2, 9%.

In the case of `Cc1cc(C)cc(CC(=O)N2CCC(n3c(C)nc4ccc(C)cc43)CC2)c1`, the Inhibition in the experiment on Plasmodium falciparum [1] is 100%; in the experiment with Plasmodium falciparum [2], 100%; in the experiment with HepG2, 52%.

In the case of `Cl.N#Cc1ccc2c(c1)CN(CCCCNC(=O)c1ccc(-c3ccccc3)cc1)CC2`, the results for the Inhibition in the experiment on Plasmodium falciparum [1], in the experiment with Plasmodium falciparum [2] and in the experiment with HepG2 were 96%, 10% and 0%, respectively.

In the case of `CN(C)CCOc1ccc(-c2cc(-c3ccncc3)c(-c3ccc(Cl)c(O)c3)[nH]2)cc1.Cl`, the Inhibition in the experiment with Plasmodium falciparum [1] is on record as 98%; with Plasmodium falciparum [2], 100%; in the experiment on HepG2, 25%.

With `CCN(CCCN1CCCCC1)c1cc(C)nc(Nc2ccc(C)cc2Br)n1.O=C(O)C(F)(F)F`, the Inhibition was determined as 95% in the experiment on Plasmodium falciparum [1], 27% in the experiment on Plasmodium falciparum [2] and 49% in the experiment on HepG2.

Turning to `COCC(C)n1c(SC(C)C(=O)Nc2cc([N+](=O)[O-])ccc2Cl)nc2ccccc2c1=O` (stereo not given), the Inhibition was determined as 95% in the experiment on Plasmodium falciparum [1], 94% in the experiment with Plasmodium falciparum [2] and 0% in the experiment with HepG2.

Consider `CC(=O)Nc1ncc(C(=O)Nc2cccc(-c3ccc(-c4nc5cccc(C)c5[nH]4)cc3)c2)s1`, for which the Inhibition in the experiment with Plasmodium falciparum [1] worked out at 100%; in the experiment on Plasmodium falciparum [2], 78%; in the experiment on HepG2 it was 69%.

Consider `NCC1CCCN1Cc1ccc(-c2ccc(-c3nc4cc(F)ccc4[nH]3)cc2)cc1.O=C(O)C(F)(F)F` (stereo not given), for which the Inhibition in the experiment on Plasmodium falciparum [1] came to 100%; in the experiment on Plasmodium falciparum [2] it was 100%; in the experiment with HepG2, 31%.

In the case of `CCN(CC)CCCC(C)Nc1ccnc2[nH]c3ccccc3c12` (stereo not given), the Inhibition in the experiment with Plasmodium falciparum [1] is listed as 82%; with Plasmodium falciparum [2] it was 38%; in the experiment with HepG2, 0%.
